7 compounds from PubChem BioAssay (Tox21) can be followed below.

The nature of experiment [1]: qHTS assay to identify small molecule antagonists of the estrogen receptor alpha (ER-alpha) signaling pathway using the BG1 cell line in the presence of 0.1 nM 17-beta-estradiol - cell viability counter screen (AID 1259241). Note: nearly all actives have a fitted effect of over 40% in size. Note: potency is the fitted concentration of half-maximal effect. An outline of the steps: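 The cell line endogenously expresses full-length ER-alpha and carries four EREs driving luciferase. Cells are cultured 5 days hormone-free, treated 22 hr with compounds and 0.1 nM estradiol, then viability is read by fluorescence.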
In general terms: qHTS replaces the single test concentration by a dilution series.

The nature of experiment [2]: qHTS assay to identify small molecule antagonists of the androgen receptor (AR) signaling pathway using the MDA cell line in the presence of 0.5 nM R1881 - cell viability counter screen (AID 1259242). Note: nearly all actives have a fitted effect of over 45% in size. Note: potency is the fitted concentration of half-maximal effect. In a few lines: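 Human breast carcinoma MDA-kb2 cells, cultured without CO2, receive compounds alongside 0.5 nM (final) R1881 agonist. After 16 hr at 37C, viability is taken as live-cell protease signal.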

Experiment [3] has as its target Androgen receptor (Homo sapiens) (UniProt P10275). The experiment can be described thus: qHTS assay to identify small molecule antagonists of the androgen receptor (AR) signaling pathway using the MDA cell line in the presence of 0.5 nM R1881 (AID 1259243). Note: nearly all actives have a fitted effect of over 50% in size. Note: potency is the fitted concentration of half-maximal effect. An outline of the steps:
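Cells: MDA-kb2 (MMTV-luc). Stimulus: 0.5 nM R1881. Time: 16 hr, 37C, no CO2. Detection: ONE-Glo luminescence after 30 min at RT.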

For experiment [4], the target named is Estrogen receptor (Homo sapiens) (UniProt P03372). The experiment can be described thus: qHTS assay to identify small molecule antagonists of the estrogen receptor alpha (ER-alpha) signaling pathway using the BG1 cell line in the presence of 0.1 nM 17-beta-estradiol (AID 1259244). Note: nearly all actives have a fitted effect of over 50% in size. Note: potency is the fitted concentration of half-maximal effect. In a few lines: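 Seeding of stripped-serum-adapted VM7Luc4E2 cells, 24 h attachment, compound transfer, then 0.1 nM final 17beta-estradiol; after 22 h incubation, ONE-Glo reagent and luminescence reading.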
Estrogen receptor (Homo sapiens), sequence (P03372 whole entry, looked up): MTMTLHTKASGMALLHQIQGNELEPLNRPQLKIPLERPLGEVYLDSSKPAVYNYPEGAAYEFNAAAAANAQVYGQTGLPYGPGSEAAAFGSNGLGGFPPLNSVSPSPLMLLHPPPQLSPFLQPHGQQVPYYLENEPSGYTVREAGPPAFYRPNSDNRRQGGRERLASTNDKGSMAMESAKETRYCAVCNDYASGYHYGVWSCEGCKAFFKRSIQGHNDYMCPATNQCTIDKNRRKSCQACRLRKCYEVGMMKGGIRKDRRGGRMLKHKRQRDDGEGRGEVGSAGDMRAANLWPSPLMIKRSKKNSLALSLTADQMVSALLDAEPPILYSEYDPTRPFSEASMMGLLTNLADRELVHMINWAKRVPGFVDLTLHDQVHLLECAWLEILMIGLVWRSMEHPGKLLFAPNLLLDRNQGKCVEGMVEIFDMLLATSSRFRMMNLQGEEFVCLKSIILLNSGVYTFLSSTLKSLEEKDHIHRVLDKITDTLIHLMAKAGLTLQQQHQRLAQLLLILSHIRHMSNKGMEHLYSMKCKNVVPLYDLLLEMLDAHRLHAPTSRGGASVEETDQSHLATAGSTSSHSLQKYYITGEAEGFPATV

Experiment [5] can be described thus: qHTS assay to identify small molecule HDAC inhibitors (AID 1259364).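 Note: wild-type HCT-116 cells with endogenous class I/II HDAC activity; top concentration of the series differs between compounds; nearly all actives have a fitted effect of over 45% in size.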 An outline of the steps: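 After a 2 hr compound incubation (37C, 5% CO2), HCT-116 cells seeded at 1,500/well the day before received HDAC-Glo reagent; signal read as luminescence after 30 min at room temperature.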
A short description of experiment [6]: qHTS assay to identify small molecule HDAC inhibitors - cell viability counter screen (AID 1259365). Note: series mostly up to about 92 µM; nearly all actives have a fitted effect of over 50% in size. An outline of the steps: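 Viability readout: CellTiter-Glo luminescence. Wild-type HCT-116 cells, 2hr compound treatment following overnight attachment at 37 C.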
The nature of experiment [7]: qHTS assay to identify small molecule agonists of the sonic hedgehog signaling (Shh) pathway - cell viability counter screen (AID 1259366). Note: nearly all actives have a fitted effect of over 50% in size. Note: potency is the fitted concentration of half-maximal effect. An outline of the steps: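 Viability measured fluorometrically (CellTiter-Fluor, 1hr, 37C) in 3T3 Gli1-Luc reporter cells after 23hr compound exposure within a 24hr incubation at 37C/5% CO2.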
Experiment [8] in a line: qHTS assay to identify small molecule antagonists of the sonic hedgehog signaling (Shh) pathway - cell viability counter screen (AID 1259367). Note: nearly all actives have a fitted effect of over 55% in size. Note: potency is the fitted concentration of half-maximal effect. An outline of the steps:
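Tox21 library chemicals were tested on a Gli1-Luc NIH/3T3 clone (2,000 cells/well) stimulated by conditioned medium; viability was quantified as fluorescence from CellTiter-Fluor reagent added at 23 hr.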

The nature of experiment [9]: qHTS assay to identify small molecule agonists of the sonic hedgehog signaling (Shh) pathway (AID 1259368; calls by dose curve;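 note: NIH/3T3-derived 3T3Gli1-Luc cells carrying a stable Gli1-driven firefly luciferase reporter; series mostly up to about 92 µM; nearly all actives have a fitted effect of over 15% in size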). In a few lines:
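Stable NIH/3T3 Gli1-Luc reporter clone; 24 hr cpd exposure after a 4 hr settling period; luminescence endpoint.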

Experiment [10] in a line: qHTS assay to identify small molecule antagonists of the sonic hedgehog signaling (Shh) pathway (AID 1259369; calls by dose curve; note: nearly all actives have a fitted effect of over 45% in size). In a few lines:
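Gli1 transcriptional reporter (firefly Luc) in NIH/3T3 background, conditioned-medium activated. 24hr exposure, luminescence endpoint.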

Experiment [11] has as its target Estrogen receptor beta (Homo sapiens) (UniProt Q92731). The experiment can be described thus: qHTS assay to identify small molecule agonists of the estrogen receptor beta (ER-beta) signaling pathway (AID 1259377; active = well fitted activation curve with a large enough effect in the signal ratio in the repeat runs, not every such curve was filed as active; the % refers to the signal ratio). An outline of the steps:
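A UAS-controlled beta-lactamase reporter in ER-beta-UAS-bla HEK293T cells reports receptor activation. Compounds act for 16 hr at 37C in 2% charcoal-stripped serum, and a FRET substrate is read by fluorescence after 2 hours.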

Experiment [12] has the same target. In words: qHTS assay to identify small molecule antagonists of the estrogen receptor beta (ER-beta) signaling pathway (AID 1259378; active = well fitted inhibition curve with a large enough effect in the signal ratio in the repeat runs, not every such curve was filed as active; the % refers to the signal ratio; note: potency is the fitted concentration of half-maximal effect). An outline of the steps:
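ER-beta-UAS-bla HEK293T cells in 2% charcoal-stripped FBS medium treated with compound plus 1nM final 17-beta-estradiol for 16 hr at 37C. Beta-lactamase reporter read by FRET substrate fluorescence after 2 hours at room temperature.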

Experiment [13] is described as follows: qHTS assay to identify small molecule agonists of the androgen receptor (AR) signaling pathway in the presence of an antagonist - cell viability counter screen (AID 1259379). Note: nearly all actives have a fitted effect of over 25% in size. Note: potency is the fitted concentration of half-maximal effect. An outline of the steps: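 Counter screen for cell viability run in parallel with the AR agonist-mode luciferase assay. MDA-kb2 cells were co-treated with nilutamide (3.0uM final) and compounds, then incubated 16 hr at 37C, and CellTiter-Fluor fluorescence was measured.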

A short description of experiment [14]: qHTS assay to identify small molecule agonists of the estrogen receptor beta (ER-beta) signaling pathway - cell viability counter screen (AID 1259380). Note: nearly all actives have a fitted effect of over 30% in size. Note: potency is the fitted concentration of half-maximal effect. An outline of the steps: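 In this qHTS counter screen, HEK293T cells carrying an ER-beta/UAS beta-lactamase reporter, grown in 2% charcoal-stripped FBS, received compound for 16 hr; ATP-based CellTiter-Glo luminescence was then read after 30 min at room temperature.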

For experiment [15], the target named is Androgen receptor (Homo sapiens) (UniProt P10275). The experiment can be described thus: qHTS assay to identify small molecule agonists of the androgen receptor (AR) signaling pathway in the presence of an antagonist (AID 1259381; calls by dose curve; note: nearly all actives have a fitted effect of over 15% in size; note: potency is the fitted concentration of half-maximal effect). In a few lines:
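AR antagonist background: nilutamide 3.0uM final. Cell line: MDA-kb2, MMTV-driven luciferase, responsive to both AR and GR. Exposure 16hr, 37C, no CO2; ONE-Glo luminescence.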

Experiment [16] can be described thus: qHTS assay to identify small molecule antagonists of the estrogen receptor beta (ER-beta) signaling pathway - cell viability counter screen (AID 1259382). Note: nearly all actives have a fitted effect of over 55% in size. Note: potency is the fitted concentration of half-maximal effect. In a few lines:
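HEK293T ER-beta-UAS-bla, 2% charcoal-stripped FBS; compounds + 1nM E2 16 hr 37C; CellTiter-Glo luminescence, 30 min RT.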

Experiment [17] addresses Estrogen receptor (Homo sapiens) (UniProt P03372). In words: qHTS assay to identify small molecule agonists of the estrogen receptor alpha (ER-alpha) signaling pathway in the presence of an antagonist (AID 1259383; calls by dose curve; note: top concentration of the series differs between compounds; nearly all actives have a fitted effect of over 15% in size). In a few lines: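 ER-alpha agonism measured under antagonist challenge: 10.0nM ICI-182,780 (final) plus compound, 15 concentrations, 22hr, VM7Luc4E2 ERE-luciferase cells. Read by luminescence.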

Experiment [18] in a line: qHTS assay to identify small molecule agonists or antagonists of the thyroid stimulating hormone receptor (TSHR) signaling pathway - wild type cell line counter screen (AID 1259384; calls by dose curve). In a few lines:
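Wild-type Hek293 cells, 800/well, 18 h at 37C, then compound with Ro20-1724 for 30 min RT. cAMP by HTRF (cAMP-d2/anti-cAMP cryptate), 1 h RT, fluorescence read. 15 concentrations, triplicates.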

Experiment [19] in a line: qHTS assay to identify small molecule phospholipidosis (PLD) inducers (AID 1259344; active = well fitted curve in the direction sought with a large enough effect; an effect the other way counts as inactive or inconclusive; note: potency is the fitted concentration of half-maximal effect). In a few lines: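 Image-based: LipidTOX Red pit count/intensity per well and per cell; HepG2, 24 h compound at 37 C, PFA fixation, Hoechst counterstain.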
Experiment [20] deals with Thyrotropin receptor (Homo sapiens) (UniProt P16473). In words: qHTS assay to identify small molecule antagonists of the thyroid stimulating hormone receptor (TSHR) signaling pathway (AID 1259385; calls by dose curve; note: nearly all actives have a fitted effect of over 20% in size). An outline of the steps:
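TSHR-HEK293 cells (800/well) plated 18 h, then compounds with Ro20-1724 and TSH at 1.5 ng/mL final, 30 min at room temperature. cAMP quantified by HTRF (cAMP-d2/anti-cAMP-cryptate, 1 h); 15 concentrations in triplicate.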

The structures appear in SMILES notation. Where “and” joins values, the source holds several entries; their conditions need not be identical. Equal entries are not always repeated. Inconclusive results are not listed. A structure can be active in one record and inactive in another. Calls of active or inactive are those of the source. Unless noted, calls come from the whole dose curve; as a rule, active = well fitted curve in the direction sought with a large enough effect in the repeat runs; inconclusive = weak or mixed curves; inactive = no such curve, though single readings can be large; an effect the other way counts as inactive or inconclusive.

Estrogen receptor beta (Homo sapiens), sequence (Q92731 whole entry, looked up): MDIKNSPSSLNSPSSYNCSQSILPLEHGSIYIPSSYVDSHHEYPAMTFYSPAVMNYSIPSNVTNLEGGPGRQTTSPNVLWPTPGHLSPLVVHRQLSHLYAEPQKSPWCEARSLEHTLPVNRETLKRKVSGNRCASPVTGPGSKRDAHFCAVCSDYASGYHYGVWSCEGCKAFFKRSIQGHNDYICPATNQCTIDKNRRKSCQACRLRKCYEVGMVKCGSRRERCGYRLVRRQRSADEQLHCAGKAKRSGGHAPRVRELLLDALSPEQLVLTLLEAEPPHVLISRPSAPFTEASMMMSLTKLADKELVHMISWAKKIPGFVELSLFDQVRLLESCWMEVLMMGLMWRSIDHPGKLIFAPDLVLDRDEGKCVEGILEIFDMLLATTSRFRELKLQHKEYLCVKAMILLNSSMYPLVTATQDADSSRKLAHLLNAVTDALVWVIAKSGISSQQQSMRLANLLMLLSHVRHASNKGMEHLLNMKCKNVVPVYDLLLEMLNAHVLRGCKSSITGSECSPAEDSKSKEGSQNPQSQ
Androgen receptor (Homo sapiens), sequence (P10275 whole entry, looked up): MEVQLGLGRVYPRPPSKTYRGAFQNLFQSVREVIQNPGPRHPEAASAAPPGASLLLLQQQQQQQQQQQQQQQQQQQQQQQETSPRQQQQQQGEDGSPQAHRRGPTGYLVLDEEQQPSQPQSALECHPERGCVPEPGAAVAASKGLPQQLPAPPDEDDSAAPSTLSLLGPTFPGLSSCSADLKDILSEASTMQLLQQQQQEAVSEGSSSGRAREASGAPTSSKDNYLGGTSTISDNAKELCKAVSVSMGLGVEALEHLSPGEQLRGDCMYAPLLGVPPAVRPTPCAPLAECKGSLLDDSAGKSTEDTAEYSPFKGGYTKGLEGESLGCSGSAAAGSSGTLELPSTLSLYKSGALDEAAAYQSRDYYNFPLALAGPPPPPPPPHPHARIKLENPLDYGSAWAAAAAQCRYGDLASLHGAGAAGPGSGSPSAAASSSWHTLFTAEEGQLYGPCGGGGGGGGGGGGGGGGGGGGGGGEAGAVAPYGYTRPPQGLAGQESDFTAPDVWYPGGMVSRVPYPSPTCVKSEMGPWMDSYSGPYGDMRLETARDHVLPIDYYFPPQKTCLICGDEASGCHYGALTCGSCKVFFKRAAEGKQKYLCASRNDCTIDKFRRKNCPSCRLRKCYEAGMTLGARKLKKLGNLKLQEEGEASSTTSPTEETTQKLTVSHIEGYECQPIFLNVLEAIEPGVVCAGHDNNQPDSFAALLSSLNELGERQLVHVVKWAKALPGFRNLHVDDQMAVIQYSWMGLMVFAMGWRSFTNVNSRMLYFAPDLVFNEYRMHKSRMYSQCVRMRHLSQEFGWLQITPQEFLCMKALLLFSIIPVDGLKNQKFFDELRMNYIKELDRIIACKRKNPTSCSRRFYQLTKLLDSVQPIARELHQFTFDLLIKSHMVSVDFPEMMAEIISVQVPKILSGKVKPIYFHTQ
Thyrotropin receptor (Homo sapiens), sequence (P16473 whole entry, looked up): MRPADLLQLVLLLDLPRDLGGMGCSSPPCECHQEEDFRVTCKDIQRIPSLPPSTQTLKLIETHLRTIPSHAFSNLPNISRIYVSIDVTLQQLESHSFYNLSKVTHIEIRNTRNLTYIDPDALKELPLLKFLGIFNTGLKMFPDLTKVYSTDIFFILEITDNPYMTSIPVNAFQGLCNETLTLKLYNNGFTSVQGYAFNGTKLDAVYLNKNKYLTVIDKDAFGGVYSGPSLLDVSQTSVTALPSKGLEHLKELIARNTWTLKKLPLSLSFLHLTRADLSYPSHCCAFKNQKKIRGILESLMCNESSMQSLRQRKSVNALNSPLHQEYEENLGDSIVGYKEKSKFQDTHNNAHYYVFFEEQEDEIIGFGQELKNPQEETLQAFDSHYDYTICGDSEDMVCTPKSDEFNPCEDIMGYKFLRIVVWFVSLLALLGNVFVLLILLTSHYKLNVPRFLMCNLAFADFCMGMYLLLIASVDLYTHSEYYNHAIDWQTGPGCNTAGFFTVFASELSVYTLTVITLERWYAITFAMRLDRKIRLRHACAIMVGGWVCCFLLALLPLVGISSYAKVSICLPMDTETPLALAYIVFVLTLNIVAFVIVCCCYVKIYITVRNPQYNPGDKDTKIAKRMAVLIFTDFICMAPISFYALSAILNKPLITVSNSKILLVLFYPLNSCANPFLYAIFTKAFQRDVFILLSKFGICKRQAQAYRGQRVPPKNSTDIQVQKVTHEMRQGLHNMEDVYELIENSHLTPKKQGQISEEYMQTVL

Regarding `ClC1=C(Cl)[C@]2(Cl)[C@@H]3[C@@H](Cl)[C@@H](Cl)C[C@@H]3[C@@]1(Cl)C2(Cl)Cl`, the Potency result in experiment [1], in [2], in experiment [3], in experiment [4], in experiment [5] and in experiment [6] was “inactive” each time. Besides, the Potency result in experiment [7], in [8], in experiment [9], in experiment [10], in experiment [11] and in experiment [12] was “inactive” in each case. Further, the Potency result in experiment [13], in experiment [14], in [15], in experiment [16] and in experiment [17] was “inactive” in each case.
Take `Clc1ccc(Oc2ccccc2)cc1`: the Potency result in experiment [1], in experiment [2], in experiment [3], in experiment [4], in experiment [5] and in experiment [6] was “inactive” throughout. In addition, the Potency entry in experiment [7], in [8], in experiment [9], in [10], in experiment [13] and in [14] was “inactive” throughout. In addition, the Potency entry in experiment [15], in experiment [16] and in [17] was “inactive” in each case.
In the case of `COC(=O)N(C(=O)N1CO[C@@]2(C(=O)OC)Cc3cc(Cl)ccc3C2=N1)c1ccc(OC(F)(F)F)cc1`, the Potency entry in [1], in [2], in [5], in experiment [6], in [7] and in experiment [8] was “inactive” each time. For the same compound, the Potency result in experiment [9], in [11], in experiment [13], in experiment [14], in experiment [15] and in [16] was “inactive” throughout. Besides, the Potency result in experiment [17] is “inactive”. The Potency in [3] was 23.5 µM (active); in experiment [4], 46.9 µM (active).
For `CCc1ccccc1C`, the Potency result in [1], in [2], in experiment [3], in experiment [4], in [5] and in experiment [6] was “inactive” throughout. For the same compound, the Potency result in experiment [7], in [8], in experiment [9], in experiment [10], in experiment [11] and in [12] was “inactive” each time. The Potency result in [13], in experiment [14], in experiment [15], in experiment [16] and in experiment [17] was “inactive” each time. Further, the outcome in experiment [18] was inactive.
As for `C[C@H]1O[C@@H](O[C@H]2[C@@H](O)C[C@H](O[C@H]3[C@@H](O)C[C@H](O[C@H]4CC[C@@]5(C)[C@H](CC[C@@H]6[C@@H]5CC[C@]5(C)[C@@H](C7=CC(=O)OC7)CC[C@]65O)C4)O[C@@H]3C)O[C@@H]2C)C[C@H](O)[C@@H]1O`, the Potency result in [1], in experiment [2], in experiment [3], in experiment [4], in [5] and in experiment [7] was “inactive” throughout. Also, the Potency entry in [8], in [9], in [10], in [13] and in experiment [17] was “inactive” in each case. Also, the Potency was 2 µM (active) in experiment [19]; 43.5 nM (active) and 47.3 nM (active) in [14]; “inactive and 237 nM (active)” in experiment [15]; 30.8 nM (active) and 42.2 nM (active) in [16]. Also, the compound was classed as inactive in experiment [18].
Regarding `O=C(CCl)Nc1ccccc1`, the Potency in experiment [1] is 61.1 µM (active); in experiment [2], 61.1 µM (active); in experiment [3], 48.6 µM (active); in experiment [4] it was 61.1 µM (active); in experiment [7], 12.2 µM (active); in [8] it was 27.3 µM (active). Further, the Potency in experiment [12] is 27.3 µM (active); in experiment [13], 61.1 µM (active). The Potency entry in experiment [5], in experiment [6], in [9], in experiment [10], in experiment [11] and in experiment [14] was “inactive” in each case. Besides, the Potency result in experiment [15], in experiment [16], in experiment [17] and in experiment [20] was “inactive” each time. Further, the outcome in experiment [18] was inactive.
As for `N#Cc1ccc(O)cc1`, the Potency entry in experiment [1], in experiment [2], in experiment [3], in experiment [4], in experiment [5] and in experiment [6] was “inactive” each time. In addition, the Potency entry in experiment [7], in [8], in experiment [9], in experiment [10], in experiment [13] and in [14] was “inactive” in each case. Further, the Potency entry in [15], in [16], in experiment [17] and in experiment [20] was “inactive” each time. In addition, in [18], the call was inactive.
